Results on 7 compounds are retold here after PubChem BioAssay.

Experiment [1] is described as follows: inhibitors of TNFa-induced NFkB p65 translocation, primary screen, imaging, HUVEC, MLSMR starter and 10KST1 sets (AID 438).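 Also: compound added about 3h40 before a 20 min TNFalpha stimulation.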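 As to inhibition: signal is the nuclear over cytoplasmic p65 intensity ratio per well.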 As to conditions: HUVEC TNFa-induced p65 nuclear translocation; cell count: measured here: nuclei count (cytotoxicity indicator), at 2.08 µM; inhibition: at 2 µM, stronger effect = higher value, 0% TNFa-plus-vehicle, 100% no-TNFa wells.
A short description of experiment [2]: inhibitors of mutant huntingtin aggregation, primary screen, imaging, exon1htt(103Q)mCFP cells, high-content imaging (AID 483;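 active = visual image review flags a hit and inhibition of aggregation exceeds 20%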;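 also: compound exposure lasted 3 days before fixation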;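 as to nuclei count: percent of the per-plate median nuclei count of sample wells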). As to conditions: exon1htt(103Q)mCFP cell line, aggregate imaging, at 2 µM; inhibition of aggregation: stronger effect = higher value; nuclei count: measured here: cell count, toxicity.
The nature of experiment [3]: inhibitors of E-selectin induction by TNFa, primary screen, imaging, HUVEC, immunofluorescence, MLSMR starter and 10KST1 sets (AID 487;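 active = visually confirmed hit in the image check and inhibition above 20%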;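 as to inhibition: signal is fraction of cell area covered by stained E-selectin grains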;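 as to nuclei count: 100% = median nuclei count of all wells on the same plate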). As to conditions: HUVEC TNFalpha-induced E-selectin immunofluorescence imaging, at 2 µM; inhibition: stronger effect = higher value; nuclei count: measured here: cell number, toxicity.
Experiment [4] in a line: DUSP6 inhibitors restoring Erk phosphorylation by chemical complementation, primary imaging in DUSP6-transfected HeLa (AID 609;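 active = compounds giving at least 50% inhibition in the cell-based MKP-3 phosphatase rescue imaging test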;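 as to inhibition: phospho-Erk level distribution per well compared with pooled transfected vehicle control wells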). As to conditions: HeLa MKP-3 transfected, phospho-Erk imaging KS statistic, at 10 µM, cells stimulated with TPA for 15 min.
Experiment [5] deals with Dual specificity protein phosphatase 6 (Homo sapiens) (UniProt Q16828). The experiment is described as above. As to conditions: HeLa MKP-3 transfected, phospho-Erk imaging KS statistic; at 10 µM; stronger effect = higher value; cells stimulated with TPA for 15 min.
Sequence of Dual specificity protein phosphatase 6 (Homo sapiens) (Q16828 whole entry, looked up): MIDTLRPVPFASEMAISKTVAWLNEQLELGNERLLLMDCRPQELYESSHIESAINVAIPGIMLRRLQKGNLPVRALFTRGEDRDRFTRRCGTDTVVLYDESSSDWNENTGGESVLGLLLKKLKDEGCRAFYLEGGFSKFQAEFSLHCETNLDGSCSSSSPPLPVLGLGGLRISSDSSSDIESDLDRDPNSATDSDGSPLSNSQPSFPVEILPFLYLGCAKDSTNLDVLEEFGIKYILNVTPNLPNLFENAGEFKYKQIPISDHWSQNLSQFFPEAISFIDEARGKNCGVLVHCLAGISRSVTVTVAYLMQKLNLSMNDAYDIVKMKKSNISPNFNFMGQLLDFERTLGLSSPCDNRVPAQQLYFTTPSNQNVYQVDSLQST
For experiment [6], the target named is Voltage-gated potassium channel subunit beta-2 (Rattus norvegicus) (UniProt P62483). Nature of the experiment: KvBeta enzyme negative modulators, primary screen, biochemical, NADPH fluorescence (AID 622;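 active = fluorescence slope higher than the sample average by over 3 SD, cut at about -0.22 in these data, passing the limit was not always enough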;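 also: slope of raw intensity against log time taken from 70 to 1610 s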). As to conditions: recombinant KvBeta, 4-cyanobenzaldehyde reduction, at 10 µM, stronger effect = higher value.
Sequence of Voltage-gated potassium channel subunit beta-2 (Rattus norvegicus) (P62483 whole entry, looked up): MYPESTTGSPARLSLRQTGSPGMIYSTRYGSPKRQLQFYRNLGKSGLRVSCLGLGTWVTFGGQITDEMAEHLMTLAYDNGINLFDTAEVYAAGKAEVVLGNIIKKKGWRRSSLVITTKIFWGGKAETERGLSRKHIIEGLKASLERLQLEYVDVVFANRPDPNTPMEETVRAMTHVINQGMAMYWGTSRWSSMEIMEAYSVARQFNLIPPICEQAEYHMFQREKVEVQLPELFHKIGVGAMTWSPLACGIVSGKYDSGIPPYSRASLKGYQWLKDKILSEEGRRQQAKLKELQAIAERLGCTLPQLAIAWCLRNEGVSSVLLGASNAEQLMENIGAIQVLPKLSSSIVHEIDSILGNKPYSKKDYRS
The target is the same in experiment [7]. Nature of the experiment: KvBeta positive modulators, primary screen, biochemical, NADPH fluorescence (AID 623;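 active = NADPH fluorescence slope more negative than the mean of all samples by about 3 SD, 99.7% confidence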;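 also: fluorescence intensity change per second fitted from 20 to 320 s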). As to conditions: Recombinant KvBeta, NADPH fluorescence decrease slope, 10 min; at 10 µM; stronger effect = lower value.
In experiment [8] the target is Alpha-2C adrenergic receptor (Homo sapiens) (UniProt P18825). Nature of the experiment: modulators of alpha2C/GIRK thallium flux, primary screen, cell-based, HEK293 alpha2C/GIRK1/2 (AID 624;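 active = fluorescence slope after compound addition differing from the mean of all screened samples at 99.7% confidence, in either direction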;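 also: slope of fluorescence ratio to pre-addition baseline per second over 15 to 24 s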). As to conditions: thallium flux BTC fluorescence, at 10 µM, actives lie on both sides.
Sequence of Alpha-2C adrenergic receptor (Homo sapiens) (P18825 whole entry, looked up): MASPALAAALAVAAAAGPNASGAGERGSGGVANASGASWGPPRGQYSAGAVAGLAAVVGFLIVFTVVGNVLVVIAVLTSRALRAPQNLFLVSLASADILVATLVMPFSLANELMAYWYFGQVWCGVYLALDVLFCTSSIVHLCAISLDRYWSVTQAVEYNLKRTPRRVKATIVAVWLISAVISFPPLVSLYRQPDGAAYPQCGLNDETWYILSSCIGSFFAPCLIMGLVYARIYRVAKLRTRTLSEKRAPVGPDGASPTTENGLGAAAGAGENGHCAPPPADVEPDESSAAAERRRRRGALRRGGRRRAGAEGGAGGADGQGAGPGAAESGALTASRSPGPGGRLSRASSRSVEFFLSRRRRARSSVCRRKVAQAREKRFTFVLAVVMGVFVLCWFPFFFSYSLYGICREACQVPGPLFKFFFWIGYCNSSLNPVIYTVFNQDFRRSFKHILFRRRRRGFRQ
The target of experiment [9] is Muscarinic acetylcholine receptor M4 (Homo sapiens) (UniProt P08173). As to the kind of experiment: compounds altering M4/GIRK thallium flux, either direction, primary screen, M4 allosteric agonist project, cell-based, HEK293 M4/GIRK, BTC-AM (AID 625;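 active = fluorescence slope after compound addition differing from the mean of all tested samples at 99.7% confidence, mostly higher but some lower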;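 also: thallium influx through GIRK channels coupled to M4 in HEK293 cells with BTC-AM dye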). As to conditions: at 10 µM, actives lie on both sides.
Sequence of Muscarinic acetylcholine receptor M4 (Homo sapiens) (P08173 whole entry, looked up): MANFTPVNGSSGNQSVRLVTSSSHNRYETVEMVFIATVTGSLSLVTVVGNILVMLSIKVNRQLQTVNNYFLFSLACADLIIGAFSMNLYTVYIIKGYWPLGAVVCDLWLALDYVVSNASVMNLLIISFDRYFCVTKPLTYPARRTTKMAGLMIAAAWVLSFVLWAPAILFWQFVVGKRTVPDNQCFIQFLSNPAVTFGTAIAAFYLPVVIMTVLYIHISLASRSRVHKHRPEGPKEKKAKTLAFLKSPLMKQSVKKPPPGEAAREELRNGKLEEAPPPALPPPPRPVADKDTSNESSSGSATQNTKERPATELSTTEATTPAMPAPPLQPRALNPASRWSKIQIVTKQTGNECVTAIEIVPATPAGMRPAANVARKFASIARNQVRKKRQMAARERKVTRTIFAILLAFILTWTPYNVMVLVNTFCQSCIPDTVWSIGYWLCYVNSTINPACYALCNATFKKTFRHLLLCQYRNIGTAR
Experiment [10] in a line: inhibitors of larval lipid processing in zebrafish, primary screen, whole organism, PED6 fluorescence, gall bladder and intestine (AID 686;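 active = a full or partial loss of lipid-probe fluorescence in the fish gall bladder, intestine or both, judged by eye; inactive = no fluorescence loss, or compound toxic to the fish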;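 also: larvae 5 to 7 days old with five fish per well; signal comes from phospholipase A2 cleavage of quenched PED6 carried via bile; overnight exposure to compound and PED6 before scoring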). As to conditions: Zebrafish larvae PED6 lipid processing, fluorescence scoring; screened at 20 µM (by protocol).
Experiment [11] is described as follows: inhibitors of Chlamydomonas gravitaxis, primary screen, whole organism, Chlamydomonas reinhardtii, WT vs cilia-less mutant, absorbance, 96-well (AID 463189;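 active = inhibition at or above 50% relative to wild type and mutant plate controls; inactive = inhibition below 50%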;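 also: 0% = wild type cc124 cells in DMSO and 100% = ciliumless bld1 mutant cells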). As to conditions: OD600 absorbance, 2 days, at 10 µM, stronger effect = higher value.
A short description of experiment [12]: inhibitors of Sendai virus-induced IRF3 signaling, primary screen, TLR/RLR signaling modifier project, cell-based, Sendai virus stimulus, luciferase, 10K MLSCN set (AID 602276;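 active = inhibition at or above 50% at 10 µM; inactive = inhibition below 50%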;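 also: firefly luciferase from ISG56 promoter only with Renilla not read in this screen; 0% = Sendai virus plus DMSO and 100% = medium plus DMSO without virus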). As to conditions: HEK293 RL24 IRF3 luciferase reporter, at 10 µM, stronger effect = higher value. (In general: In a reporter assay the amount or activity of a reporter protein is the signal.)
Experiment [13] is described as follows: inhibitors of poly I:C-induced TLR3 signaling, primary screen, cell-based, poly I:C stimulus, luciferase, 10K MLSCN set (AID 602277;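 active = inhibition of the reporter signal at or above 50%; inactive = inhibition below 50%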). As to conditions: HEK293-TLR3 RL24 IRF3 luciferase reporter, at 10 µM, stronger effect = higher value.
[14] abbreviates: measured here: cell density z-score.
Setting [15] is: measured here: nuclear c-Myc green intensity z-score.
The mark [16] stands for this setting: measured here: nuclear pErk red intensity z-score, stronger effect = higher value.

By inhibition is commonly meant the drop in the measured response relative to a control, in per cent.

Calls of active or inactive are those of the source.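 The calls were made as follows, unless noted: active = inhibition above 20% together with a positive visual image hit; inconclusive = visual image hit but inhibition not above 20%; inactive = no visual image hit.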

On to `O=C1C2CC=C(Cl)CC2C(=O)N1CNc1ccccn1` (stereo unspecified), for which, in [1], the cell count stood at 549. For the same compound, the inhibition in [1] was -1.9% (inactive); in [3], -24.7% (inactive); in [5], 1.98% (inactive); in experiment [11], -11.9% (inactive); in experiment [12] it was 11.3% (inactive); in experiment [13] it was 18.2% (inactive). In addition, in experiment [2], the inhibition of aggregation is 21.8% (inactive). Further, the nuclei count in experiment [2] was 86.4%; in [3], 118%. Further, the results for the z-score in experiment [4] (setting [14]), in [4] (setting [15]) and in experiment [4] (setting [16]) were -0.409, 1.18 and -0.807, respectively. In addition, the fluorescence slope in experiment [6] is -0.446 (inactive); in experiment [9] it was 0.00609 (inactive). In addition, in experiment [7], the NADPH fluorescence slope was -1.4e-05 (inactive). Also, the slope in experiment [8] is 0.00475 (inactive). Further, the compound was classed as inactive in [10].
On to `COc1ccc(/C(O)=C2/C(=O)C(=O)N(CCN(C)C)C2c2ccccn2)cc1OC` (stereo unspecified), for which the cell count in experiment [1] was 485. The inhibition in experiment [1] was -2% (inactive); in experiment [3] it was -108% (inactive); in experiment [5], 2.71% (inactive); in experiment [11] it was -0.28% (inactive); in experiment [12] it was -0.634% (inactive); in experiment [13], 5.99% (inactive). Moreover, the inhibition of aggregation in experiment [2] is -10.2% (inactive). For the same compound, the nuclei count worked out at 100% in [2] and 103% in experiment [3]. The z-score in [4] (setting [14]) is -0.696; in experiment [4] (setting [15]) it was -0.268; in [4] (setting [16]), -0.24. The fluorescence slope in experiment [6] is -0.47 (inactive); in [9], 0.00535 (inactive). Also, in experiment [7], the NADPH fluorescence slope is -8.1e-05 (inactive). Also, in experiment [8], the slope is 0.00777 (inactive). Also, the compound was classed as inactive in experiment [10].
Regarding `Cc1cc(C)n(Cc2cc(C)c(Cn3nc(C)cc3C)cc2C)n1`, in [1], the cell count amounted to 622. The inhibition was 0.2% (inactive) in experiment [1]; -44.5% (inactive) in [3]; 1.63% (inactive) in experiment [5]; -0.144% (inactive) in experiment [11]; 8.11% (inactive) in [12]; 0.814% (inactive) in experiment [13]. For the same compound, the inhibition of aggregation in experiment [2] is 15.4% (inactive). Besides, the nuclei count stood at 102% in [2] and 137% in experiment [3]. The z-score stood at 0.927 in [4] (setting [14]), 1.3 in [4] (setting [15]) and 1.6 in experiment [4] (setting [16]). In addition, the fluorescence slope is -0.434 (inactive) in [6] and 0.00602 (inactive) in experiment [9]. Besides, the NADPH fluorescence slope in [7] was -0.000128 (inactive). Further, the slope in [8] is 0.00432 (inactive). For the same compound, the call in experiment [10] was inactive.
As for `COc1ccc(/C(O)=C2\C(=O)C(=O)N(c3cc(C)on3)C2c2ccccc2OC)cc1` (stereo unspecified), the cell count in experiment [1] was found to be 515. In addition, the inhibition in experiment [1] was -2.7% (inactive); in experiment [3], -21.7% (inactive); in experiment [5], 19.4% (inactive); in experiment [11], -3.34% (inactive); in [12] it was 8.52% (inactive); in experiment [13] it was -5.11% (inactive). Besides, in [2], the inhibition of aggregation is -8.1% (inactive). In addition, the values for the nuclei count in experiment [2] and in experiment [3] were 103% and 101%, respectively. The z-score is 1.8 in experiment [4] (setting [14]), 0.145 in experiment [4] (setting [15]) and -0.473 in experiment [4] (setting [16]). In addition, the fluorescence slope is -0.469 (inactive) in experiment [6] and 0.0068 (inactive) in experiment [9]. Besides, in experiment [7], the NADPH fluorescence slope was -6.5e-05 (inactive). Besides, the slope in experiment [8] was 0.00564 (inactive). For the same compound, the call in experiment [10] was inactive.
For `CCS(=O)(=O)CCn1c([N+](=O)[O-])cnc1C`, the cell count in [1] was found to be 637. Also, the inhibition in experiment [1] is 5.5% (inactive); in [3], -68.3% (inactive); in [5] it was 27.9% (inactive); in [11] it was 19% (inactive); in experiment [12] it was -12.7% (inactive); in [13], -11.5% (inactive). The inhibition of aggregation in [2] is 9.6% (inactive). In addition, the nuclei count in experiment [2] was determined as 97.3%; in [3], 110%. Moreover, the z-score in experiment [4] (setting [14]) stood at 0.704; in experiment [4] (setting [15]), 2.39; in experiment [4] (setting [16]), 0.14. For the same compound, the fluorescence slope in [6] is -0.507 (inactive); in [9] it was 0.00503 (inactive). In addition, the NADPH fluorescence slope in experiment [7] is -8.1e-05 (inactive). Also, the slope in [8] was 0.00495 (inactive). Further, the result in experiment [10] was inactive.
As for `CCOc1ccc2nc(SCC(=O)Nc3ncccn3)[nH]c2c1`, the cell count in [1] was 478. The inhibition in experiment [1] is -3.6% (inactive); in [3], -10.6% (inactive); in experiment [5] it was 1.98% (inactive); in experiment [11], 10.6% (inactive); in [12] it was -10.6% (inactive); in [13], 99.1% (active). In [2], the inhibition of aggregation was -10.2% (inactive). Also, the results for the nuclei count in experiment [2] and in [3] were 111% and 138%, respectively. Moreover, the z-score in experiment [4] (setting [14]) is -1.13; in experiment [4] (setting [15]) it was -0.409; in experiment [4] (setting [16]), 1.4. For the same compound, the fluorescence slope is -0.358 (inactive) in experiment [6] and 0.00652 (inactive) in experiment [9]. The NADPH fluorescence slope in experiment [7] is -4.6e-05 (inactive). For the same compound, in [8], the slope was 0.00651 (inactive). Moreover, the outcome in experiment [10] was inactive.
For `COc1ccc(Cn2c(N)c(C#N)c3nc4ccccc4nc32)cc1OC`, in experiment [1], the cell count worked out at 497. In addition, the inhibition is 2.3% (inactive) in experiment [1]; -66.5% (inactive) in [3]; 27.8% (inactive) in [5]; 2.2% (inactive) in [11]; 15.4% (inactive) in [12]; 14.9% (inactive) in [13]. Moreover, the inhibition of aggregation in experiment [2] is 12.4% (inactive). Moreover, the values for the nuclei count in experiment [2] and in experiment [3] were 100% and 123%, respectively. Besides, the values for the z-score in experiment [4] (setting [14]), in [4] (setting [15]) and in experiment [4] (setting [16]) were 0.51, -0.363 and -0.944, respectively. Besides, the figures for the fluorescence slope in experiment [6] and in experiment [9] were -0.285 (inactive) and 0.00496 (inactive), respectively. Further, in experiment [7], the NADPH fluorescence slope was -1.3e-05 (inactive). Moreover, the slope in [8] is 0.00453 (inactive). Moreover, the outcome in experiment [10] was inactive.
